Active and inactive are the calls of the source. Rule as the data show it: active = fold change permeability below about 0.7 or above about 1.3; inactive = in between.

The nature of this experiment: compounds altering in vitro BBB leakiness – cell-based, FITC-avidin fluorescence, HTS, primary screen (AID 1963498). Also: test concentration not given here. Particulars: brain endothelial barrier, actives lie on both sides.
Consider `COc1ccc2c(c1)c(CC(=O)O)c(C)n2C(=O)c1ccc(Cl)cc1`, for which the fold change permeability was 1.7 (active). In the case of `OCc1ccc(-c2nn(Cc3ccccc3)c3ccccc23)o1` it was 2 (active); in that of `CCCCCCCCCCCCCCCCCCc1ccc(C(=O)/C=C/C(=O)O)cc1`, 1.2 (inactive); in that of `CN(C)C(=O)/N=N/C(=O)N(C)C`, 1 (inactive). In the case of `CN1CCN(C2=Nc3ccccc3Cc3ccccc32)CC1` it was 1.2 (inactive); in that of `NNC(=O)CSc1nc2scc(-c3ccccc3)c2c(=O)n1-c1ccccc1`, 1.2 (inactive). For `O=C(Nc1ccncc1)c1cc([N+](=O)[O-])ccc1Cl`, the fold change permeability is 1 (inactive). `CC(C)(C)c1ccc(C(=O)CCCN2CCC(OC(c3ccccc3)c3ccccc3)CC2)cc1`: the fold change permeability was 1.6 (active). In the case of `CC(C)NNC(=O)c1ccncc1` it was 0.6 (active). As to `N#Cc1c2nc3ccccc3nc2n2ccc(NC(=O)c3cccs3)cc12`, the fold change permeability is 1.2 (inactive). In the case of `NCCS(=O)(=O)O` it was 0.8 (inactive). In the case of `CCCOC(=O)c1c(-c2ccccc2)nc(CC)c(C(=O)SCC)c1CCC` it was 1.5 (active).

As for `CC(=O)C(C)=O`, the fold change permeability is 1.1 (inactive). In the case of `CC(C)(C)c1ccc(C(=O)Nc2ccc(Nc3ccccc3)cc2)cc1` it was 1 (inactive); in that of `C1CCc2nnnn2CC1`, 1.3 (active); in that of `O=C1CCC(N2C(=O)c3ccccc3C2=O)C(=O)N1` (stereo not given), 1.6 (active). In the case of `NC(=O)C(c1ccccc1)(c1ccccc1)[C@@H]1CCN(CCc2ccc3c(c2)CCO3)C1` it was 0.8 (inactive).

Consider `O=C(O)Cc1ccc(O)c(O)c1`, for which the fold change permeability is 1 (inactive). In the case of `CCN(CC)CCOC(=O)c1cc(Cl)c(N)cc1OC`, the fold change permeability was 1.1 (inactive). In the case of `OCCN1CCN(CCCN2c3ccccc3Sc3ccc(Cl)cc32)CC1` it was 1.2 (inactive); in that of `O=C(c1ccc(OCCCc2cnc[nH]2)cc1)C1CC1`, 1 (inactive); in that of `CC(=O)c1ccc(S(=O)(=O)NC(=O)NC2CCCCC2)cc1`, 1.1 (inactive).

For `CCn1cc(C(=O)O)c(=O)c2cc3c(cc21)OCO3`, the fold change permeability is 1 (inactive). In the case of `CN1CCC[C@@H]1CCO[C@](C)(c1ccccc1)c1ccc(Cl)cc1` it was 1.1 (inactive); in that of `CSc1c(C)c(SC)n2ccncc12`, 1.3 (active); in that of `COc1ccc(CC(C)NCC(O)c2ccc(O)c(NC=O)c2)cc1` (stereo not given), 0.9 (inactive). As to `CN1C2CCCC1CC(NC(=O)c1nn(C)c3ccccc13)C2` (stereo not given), the fold change permeability was 1.4 (active). Take `CCN(CC)CCNC(=O)c1cc(S(C)(=O)=O)ccc1OC`: the fold change permeability is 0.9 (inactive). In the case of `Cc1cc(Cn2cnc3c2C[C@@H](C(=O)O)N(C(=O)C(c2ccccc2)c2ccccc2)C3)ccc1N` it was 1 (inactive); in that of `CC(C)COCC(CN(Cc1ccccc1)c1ccccc1)N1CCCC1` (stereo not given), 1 (inactive). For `Nc1ccc(-c2ccc3ccccc3n2)cc1`, the fold change permeability is 1.1 (inactive).

Consider `C[C@]12CC[C@@H]3c4ccc(O)cc4C[C@@H](CCCCCCCCCS(=O)CCCC(F)(F)C(F)(F)F)[C@H]3[C@@H]1CC[C@@H]2O` (stereo not given in full), for which the fold change permeability was 1 (inactive). For `CC(=O)N[C@H](C(=O)O)C(C)(C)SN=O`, the fold change permeability is 0.9 (inactive). In the case of `Cc1ccc(/C(=C\CN2CCCC2)c2ccccn2)cc1` it was 0.8 (inactive). In the case of `O=C(c1cc(O)c(O)c([N+](=O)[O-])c1)c1ccccc1F` it was 1.7 (active). In the case of `C[C@](N)(Cc1ccc(O)c(O)c1)C(=O)O` it was 0.8 (inactive). On to `Oc1ccc(-c2nc(-c3ccc(F)cc3)c(-c3ccncc3)[nH]2)cc1`, for which the fold change permeability was 1.1 (inactive). For the molecule `N[C@H](C(=O)O)c1cc(O)cc(O)c1`, the fold change permeability is 1.2 (inactive). In the case of `COc1ccc(Br)cc1S(=O)(=O)NC(=O)/C=C/c1ccccc1Cc1ccc2ccccc2c1` it was 1.1 (inactive). In the case of `COC(=O)C1=CO[C@@H](O)[C@@H]2C(CO)=CC[C@H]12` it was 1.1 (active).

These data come from PubChem BioAssay.
